Screening data: PubChem, National Center for Advancing Translational Sciences (NCATS)
Rows were chosen to be rich in hits. Some 3.2% of all compounds tested hit in one or more screens of this group.
Tau fluor counter – counter-screen for tau fibril formation inhibitors. tau K18 P301L Alexa594 fluorescence, heparin fibrillization. Potency, µM (top dose mostly 57.7 µM), for inactives: at the highest dose activity change, negative = decrease. 0.93% of 280,000 active; note: nearly all actives have a fitted effect of over 55% in size
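Human K18 P301L tau (15 uM unlabeled plus 0.24 uM Alexa 594-labeled, final) in 100 mM sodium acetate pH 7 was mixed with compound and 20 uM heparin and incubated 6 hr at 37 C.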
Tau ThT inhib – inhibitors of human tau fibril formation, thioflavin T binding; Potency, µM (highest dose often 57.4 µM), for the others: at the top dose activity, negative = inhibition, actives largely listed as inhibitors; 2.1% of 270,000 active; P10636; recombinant tau K18 P301L (four-repeat tau fragment), heparin-induced fibrillization, ThT fluorescence; note: nearly all actives have a fitted effect of over 55% in size
Target sequence (P10636 561-689 P618L limits assumed): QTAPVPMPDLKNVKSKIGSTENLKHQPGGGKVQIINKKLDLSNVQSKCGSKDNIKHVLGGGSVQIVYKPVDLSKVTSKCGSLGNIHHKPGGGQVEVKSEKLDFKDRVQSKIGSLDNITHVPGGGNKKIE
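In this qHTS, human K18 P301L tau is incubated with compound and heparin for 6 hr at 37 C, and Thioflavin T fluorescence then reports fibril load.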
Tau fibril FP – inhibitors of human tau fibril formation; K18 P301L tau heparin fibrillization, Alexa594 FP, 6 h; Potency, µM (series often up to 57.7 µM), without a hit: at the highest dose activity, negative = inhibition, usual class: inhibitors; 0.39% of 280,000 active; AID 1468; note: nearly all actives have a fitted effect of over 55% in size
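Human tau K18 […] P301L fragment, 15 uM unlabeled plus 0.24 uM Alexa 594-labeled tau (final), with compound and 20 uM heparin in 100 mM sodium acetate pH 7; 6 hr at 37 C, then Alexa 594 FP read.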
RGS12 GoLoco inh – inhibitors of human Gai1-RGS12 GoLoco interaction (red fluorophore). P63096. Gai1:RGS12 GoLoco peptide FP, rhodamine, 10 min. Potency, µM (doses to about 61.6 µM), without a hit: at the top dose activity, negative = inhibition, hits mostly inhibitors. 0.44% of 230,000 active. AID 880; active = well fitted inhibition curve with a large enough effect, not every such curve was filed as active; inactive = no such curve, though single readings can be large or run the other way; note: nearly all actives have a fitted effect of over 30% in size
Target sequence (P63096 whole entry, looked up): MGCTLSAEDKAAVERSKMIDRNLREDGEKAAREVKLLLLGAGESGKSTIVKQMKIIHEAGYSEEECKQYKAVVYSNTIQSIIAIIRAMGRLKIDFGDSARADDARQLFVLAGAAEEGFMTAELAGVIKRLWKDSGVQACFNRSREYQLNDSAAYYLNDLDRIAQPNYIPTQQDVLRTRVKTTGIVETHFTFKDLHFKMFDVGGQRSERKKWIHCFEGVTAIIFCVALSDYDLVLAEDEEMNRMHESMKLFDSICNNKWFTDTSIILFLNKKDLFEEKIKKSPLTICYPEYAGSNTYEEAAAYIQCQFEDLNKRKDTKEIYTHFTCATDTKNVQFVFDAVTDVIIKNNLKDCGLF
TexasRed fluor – counter-screen for TRb-SRC2 inhibitors: fluorescence interference; TRb/SRC2 Texas Red total fluorescence interference; Potency, µM (highest dose often 106 µM), without a hit: at the top dose fluorescence change, negative = quenching; 0.29% of 280,000 active; active = well fitted curve in either direction with a large enough effect; inconclusive = small, poorly fitted or top-dose-only effect
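Flags fluorescent or light-absorbing compounds by total fluorescence, S + 2P, at 555 nm excitation and 632 nm emission. Mixture: 20 nM Texas Red SRC2 peptide, 0.6 uM human TRb LBD, 1 uM T3, 5% DMSO; compound exposure 5 h at ambient temperature.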
TRb-SRC2 inh – disrupts binding of human TR beta to SRC2; 0.065% of 280,000 active; P10828; TRbeta-SRC2 peptide binding, fluorescence polarization; receptor liganded with 1 µM T3; Potency, µM (highest dose often 106 µM), for inactives: top-dose activity change, negative = inhibition, actives largely listed as inhibitors;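 note: plate controls were bound peptide for no effect and peptide without receptor for full effect; nearly all actives have a fitted effect of over 50% in size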
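Assay buffer: 20 mM Tris-HCl, 100 mM NaCl, 10% glycerol, 1 mM EDTA, 0.01% NP-40, 1 mM DTT, 1 uM T3, 5% DMSO; TRb LBD 0.6 uM, Texas Red SRC2 20 nM; FP after 5 hr.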
An asterisk follows results filed as active; ? = inconclusive; · = no result shown; [ ] = another dose, or the depositor's remark. Unless noted, calls come from the whole dose curve; as a rule, active = well fitted curve in the direction sought with a large enough effect; inconclusive = small, poorly fitted or top-dose-only effect, or another doubt; inactive = no such curve, though single readings can be large; an effect the other way counts as inactive or inconclusive. Unless noted, % is set by controls: 0 for no effect and ±100 for the full control effect; potency is the fitted concentration of half-maximal effect.

SMILES	Tau fluor counter	Tau ThT inhib	Tau fibril FP	RGS12 GoLoco inh	TexasRed fluor	TRb-SRC2 inh
O=C(NCc1ccccc1)c1ccc2c(=O)[nH]c3c(C(=O)NCC4CCCO4)sc(=S)n3c2c1 (stereo not drawn)	?	14.1µM*	11.4%	6.5%	-16.7%	2.1%
CC1(OC(=O)c2ccc(Cl)nc2)C(=O)C=C2C=C(c3ccc(C#N)cc3)OC=C2C1=O (stereo not drawn)	?	25.1µM*	?	12.8%	-0.5%	6.4%
CCN1C=C(Cc2ccccc2C)C2=C(C1)C(c1ccccc1C)C(C#N)=C(N)O2 (stereo not drawn)	-13.0%	?	-9.3%	150.5%	44.7µM*[fluorescent]	?
CCC1CN(C(=O)N2CCC(C(=O)NCCCc3ccccc3)CC2)c2ccccc2O1 (stereo not drawn)	8.91µM*[quencher]	-19.0%	13.4%	·	-0.7%	0.2%
COc1cc2c(cc1OC)C(c1ccc(-c3cc(Cl)ccc3Cl)o1)=NCC2	-4.8%	?	5.2%	17.9%	-0.7%	-1.7%
CCN(c1ccccc1)S(=O)(=O)c1ccc2[nH]cc(C(=O)NCc3ccc(C)cc3)c(=O)c2c1	?	11.4%	3.55µM*	·	-54.8%	-12.3%
O=[N+]([O-])c1ccc(-c2cc(-c3ccc(Cl)cc3)n[nH]2)cc1	?	1.12µM*	6.2%	-1.4%	1.1%	2.4%
COc1ccc(/C=C/C(=O)NC(=S)Nc2cc([N+](=O)[O-])ccc2O)cc1OC	-13.9%	1.58µM*	?	6.7%	-14.1%	10.3%
COc1ccc(CN(Cc2ccco2)C(=O)COc2ccc(Cl)cc2C)cc1	-22.9%	?	3.1%	·	1.3%	-1.5%
N#CC(C#N)=C(N)/C(C#N)=C/c1cc(O)c(O)c(O)c1	?	11.2µM*	?	178.8%	-11.4%	-2.1%
c1ccc2cc3c(ccc4ccccc43)cc2c1	·	·	·	·	-4.1%[201 µM]	-0.4%[201 µM]
CCCCC[C@H](O)/C=C/[C@H]1OC(=O)C[C@H](O)[C@@H]1C/C=C\CCCC(=O)O	-10.9%	-7.8%	9.7%	-1.5%	-1.0%	-6.3%
N#C/C(=N\Nc1ccc(S(=O)(=O)N2CCc3ccccc32)cc1)C(N)=S	?	14.1µM*	15.6%	0.5%	-0.9%	0.7%
N#Cc1nc(-c2ccc(COc3ccc(Cl)cc3)o2)oc1N1CCC(C(N)=O)CC1	-27.8%	-14.8%	12.1%	·	-14.1%	8.3%
O=C(Cn1c(=O)n2nc(-c3ccccc3)nc2c2ccccc21)Nc1ccccc1C(F)(F)F	-1.3%	4.4%	-19.8%	·	-0.1%	-4.3%
Cc1ccc(Cl)cc1Nc1nn2c(=O)c3ccc(C(=O)NC4CCCCC4)cc3nc2s1	-21.9%	-10.7%	-1.3%	·	0.1%	-10.0%
Cc1oc(-c2ccc(Cl)cc2)nc1CN1CCCC(C(=O)NCCc2ccc(Cl)cc2)C1 (stereo not drawn)	-24.4%	?	-1.0%	·	-0.5%	-11.8%
COc1cccc2c1C(=O)C=C(C)C2=O	7.08µM*[quencher]	7.08µM*	?	5.6%	-6.3%	7.5%
CC1CC1C(=O)OCC(=O)Nc1ccc(N=Nc2ccccc2)cc1 (stereo not drawn)	?	7.94µM*	?	-2.9%	7.5%	-2.2%
COc1ccc(-c2nc3cnc(N4CCN(C)CC4)nc3n(CCC#N)c2=O)cc1	·	·	·	-19.7%	·	·
COc1ccc(OC)c(NC(=O)Nc2ccc(Cl)cc2)c1	14.1µM*[quencher]	?	20.7%	-1.5%	-2.5%	-4.7%
Cc1nc(CSc2nsc(/C=C/N(C)C)c2C#N)cs1	?	25.1µM*	-12.4%	195.8%	6.6%	12.4%
